Experimental data taken from PubChem BioAssay (NCI).
Compounds without any hit were thinned out: in the full panel of roughly 79,000, 15% have a hit. Unmarked numbers belong to inactive results. The source made the active and inactive calls. No stated cut-off is given here; in the data, active means growth inhibition above about 70%; inactive means the rest.

assay: NCI Yeast Anticancer Drug Screen. Data for the bub3 strain (AID 167); settings: S. cerevisiae bub3 mutant strain, at 5.0 µM (retest, dose inferred, filed as 0.5), hits give high values
Outline: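 Steps: expose the mutant yeast strain to compound; grow alongside vehicle-treated cultures; measure growth; express inhibition against the vehicle cultures.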

| Structure (SMILES) | growth inhibition |
| --- | --- |
| COC(=O)c1ccc(NN)cc1 | 3% |
| O=[N+]([O-])c1ccc(-c2nc3c(o2)CCC3)cc1 | -72% |
| Cc1ccc(S(=O)(=O)N/N=C(\C=C\c2ccccc2)c2ccccc2)cc1 | 15% |
| [N-]=[N+]=NC1=CC(=O)c2cccc3cccc1c23 | 32% |
| CCOc1ccc2nc3cc(Cl)ccc3[n+](C)c2c1 | 32% |
| Cc1ccc(C(c2ccc(N(C)C)cc2)c2ccc(N(C)C)cc2)cc1 | 98% (active) |
| O=[N+]([O-])c1ccc2c(c1)[n+]([O-])c1[nH]c3ccccc3c1[n+]2[O-] (tested in a mixture with another compound) | 64% |
| C/C(=N\NC(=S)N1CCCCCC1)c1cccc2cccnc12 | -4% |
| CC(C)c1cc(O)c(C(C)(C)C)cc1Cl | -11% |
| CN(C)c1ccc(/C=C(/NC(=O)c2ccccc2)c2nc3ccc(Cl)cc3[nH]2)cc1 | -8% |
| CC(C)(C)c1ccc2c(c1)C(O)(c1ccccc1)C1OC1(C(C)(C)C)C2=O (stereo not given) | -3% |
| CCCCCCCCCCCCOP(=O)(N1CC1(C)C)N1CC1(C)C (stereo not given) | 24% |
| Cc1ccc(C(=O)CC(N)C(=O)O)cc1 (stereo not given) | 2% |
| COC(=O)CCC(=O)NCCc1ccc2c([nH]c3ccccc32)c1C | 5% |
| Nc1ccc(C(=O)N/C(=C\C=C\c2ccco2)c2nc3c4c(ccc3[nH]2)C(=O)c2ccccc2C4=O)cc1 | 2% |
| Oc1ccc(CCCCCc2ccc(O)cc2)cc1 | 13% |
| O=C(O)C1C(C(=O)O)C2C(=O)C=CC1N2Cc1ccccc1 (stereo not given) | 21% |
| CC1(C)CC(=O)C(c2ccccc2[N+](=O)[O-])=C(O)C1 | -6% |
| ON(Cc1ccccc1)C(=S)c1ccccc1 | 31% |
| CCCCC(O)(c1ccc2nc(NC(=O)OC)[nH]c2c1)c1cccs1 (stereo not given) | -8% |

| Structure (SMILES) | growth inhibition |
| --- | --- |
| O=C(O)CC/C(=N\Nc1ccccc1)C(=O)O | 1% |
| CC(C)(c1ccc(OC#N)cc1)c1ccc(OC#N)cc1 | 1% |
| C=CC(C)(CCC=C(C)C)OC(=O)Nc1ccccc1 (stereo not given) | 0% |
| Cc1ccc(Cc2nc(=S)[nH][nH]2)cc1 | 8% |
| Cc1c(Cl)c(S(N)(=O)=O)cc2c1NC=NS2(=O)=O | -13% |
| O=C(c1cccnc1)N(C1CCCCC1)C1CCCCC1 | 1% |
| COc1cc(NCC(C)(O)CN2CCC(C)CC2C)c2ncccc2c1 (stereo not given) | 7% |
| O=C1C=CC(=Nc2cccc3c2-c2ccccc2C3)O1 | 99% (active) |
| CC(O)c1c2c(cc3c1CC1(C3)Cc3cc4c(c(C(C)O)c3C1)CCC4)CCC2 (stereo not given) | -50% |
| CCCCCCCCCCCCCCCC[N+](C)(C)CCl | 99% (active) |
| CCCCC(CC)CNc1ncnc2c1cnn2C (stereo not given) | 0% |
| O=C1NN(C2=NNC3(C(=O)N2)c2ccccc2-c2ccccc23)C(c2ccccc2)=N/C1=C/c1ccc(Cl)cc1 | -16% |
| CCCCc1ccc2nccc(N/N=C/c3ccc(OC)c4ccccc34)c2c1 | -4% |
| CC(C)(C[NH-])C[NH-].[Cl][Pt+2]([Cl])([Cl])[Cl] | 95% (active) |
| O=C(O)C1(Cc2ccc3c(c2)CCC3)Cc2ccccc2C1 | -6% |
| CCN(CC)C(C)(C)C(=O)/C=C/c1ccc(Cl)cc1 | 1% |
| CCc1ccccc1NC(=O)C(=O)C(C#N)c1c(Cl)cccc1Cl (stereo not given) | 1% |
| COc1c(OC)c(C2(O)C(=O)N(C)c3ccccc32)c(OC)c(OC)c1C1(O)C(=O)N(C)c2ccccc21 (stereo not given) | -3% |
| Nc1ccc2ccccc2c1N=Cc1ccccc1[N+](=O)[O-] | 15% |
| O=[N+]([O-])C1=Cc2cc(Cl)ccc2OC1c1cccc2ccccc12 (stereo not given) | 97% (active) |

same assay, conditions: S. cerevisiae bub3 mutant strain, at 50.0 µM (retest, dose inferred, filed as 5.0), hits give high values

| Structure (SMILES) | growth inhibition |
| --- | --- |
| COC(=O)c1ccc(NN)cc1 | 85% (active) |
| O=[N+]([O-])c1ccc(-c2nc3c(o2)CCC3)cc1 | -82% |
| Cc1ccc(S(=O)(=O)N/N=C(\C=C\c2ccccc2)c2ccccc2)cc1 | 49% |
| [N-]=[N+]=NC1=CC(=O)c2cccc3cccc1c23 | 99% (active) |
| CCOc1ccc2nc3cc(Cl)ccc3[n+](C)c2c1 | 88% (active) |
| Cc1ccc(C(c2ccc(N(C)C)cc2)c2ccc(N(C)C)cc2)cc1 | 92% (active) |
| O=[N+]([O-])c1ccc2c(c1)[n+]([O-])c1[nH]c3ccccc3c1[n+]2[O-] (tested in a mixture with another compound) | 90% (active) |
| C/C(=N\NC(=S)N1CCCCCC1)c1cccc2cccnc12 | 26% |
| CC(C)c1cc(O)c(C(C)(C)C)cc1Cl | 30% |
| CN(C)c1ccc(/C=C(/NC(=O)c2ccccc2)c2nc3ccc(Cl)cc3[nH]2)cc1 | -8% |
| CC(C)(C)c1ccc2c(c1)C(O)(c1ccccc1)C1OC1(C(C)(C)C)C2=O (stereo not given) | 88% (active) |
| CCCCCCCCCCCCOP(=O)(N1CC1(C)C)N1CC1(C)C (stereo not given) | 97% (active) |
| Cc1ccc(C(=O)CC(N)C(=O)O)cc1 (stereo not given) | -2% |
| COC(=O)CCC(=O)NCCc1ccc2c([nH]c3ccccc32)c1C | 4% |
| Nc1ccc(C(=O)N/C(=C\C=C\c2ccco2)c2nc3c4c(ccc3[nH]2)C(=O)c2ccccc2C4=O)cc1 | 22% |
| Oc1ccc(CCCCCc2ccc(O)cc2)cc1 | 100% (active) |
| O=C(O)C1C(C(=O)O)C2C(=O)C=CC1N2Cc1ccccc1 (stereo not given) | 73% (active) |
| CC1(C)CC(=O)C(c2ccccc2[N+](=O)[O-])=C(O)C1 | -1% |
| ON(Cc1ccccc1)C(=S)c1ccccc1 | 98% (active) |
| CCCCC(O)(c1ccc2nc(NC(=O)OC)[nH]c2c1)c1cccs1 (stereo not given) | 41% |

| Structure (SMILES) | growth inhibition |
| --- | --- |
| O=C(O)CC/C(=N\Nc1ccccc1)C(=O)O | 93% (active) |
| CC(C)(c1ccc(OC#N)cc1)c1ccc(OC#N)cc1 | 95% (active) |
| C=CC(C)(CCC=C(C)C)OC(=O)Nc1ccccc1 (stereo not given) | -14% |
| Cc1ccc(Cc2nc(=S)[nH][nH]2)cc1 | 19% |
| Cc1c(Cl)c(S(N)(=O)=O)cc2c1NC=NS2(=O)=O | -3% |
| O=C(c1cccnc1)N(C1CCCCC1)C1CCCCC1 | 12% |
| COc1cc(NCC(C)(O)CN2CCC(C)CC2C)c2ncccc2c1 (stereo not given) | 54% |
| O=C1C=CC(=Nc2cccc3c2-c2ccccc2C3)O1 | 99% (active) |
| CC(O)c1c2c(cc3c1CC1(C3)Cc3cc4c(c(C(C)O)c3C1)CCC4)CCC2 (stereo not given) | 97% (active) |
| CCCCCCCCCCCCCCCC[N+](C)(C)CCl | 100% (active) |
| CCCCC(CC)CNc1ncnc2c1cnn2C (stereo not given) | 96% (active) |
| O=C1NN(C2=NNC3(C(=O)N2)c2ccccc2-c2ccccc23)C(c2ccccc2)=N/C1=C/c1ccc(Cl)cc1 | -16% |
| CCCCc1ccc2nccc(N/N=C/c3ccc(OC)c4ccccc34)c2c1 | 90% (active) |
| CC(C)(C[NH-])C[NH-].[Cl][Pt+2]([Cl])([Cl])[Cl] | 99% (active) |
| O=C(O)C1(Cc2ccc3c(c2)CCC3)Cc2ccccc2C1 | -6% |
| CCN(CC)C(C)(C)C(=O)/C=C/c1ccc(Cl)cc1 | 82% (active) |
| CCc1ccccc1NC(=O)C(=O)C(C#N)c1c(Cl)cccc1Cl (stereo not given) | 0% |
| COc1c(OC)c(C2(O)C(=O)N(C)c3ccccc32)c(OC)c(OC)c1C1(O)C(=O)N(C)c2ccccc21 (stereo not given) | -2% |
| Nc1ccc2ccccc2c1N=Cc1ccccc1[N+](=O)[O-] | 85% (active) |
| O=[N+]([O-])C1=Cc2cc(Cl)ccc2OC1c1cccc2ccccc12 (stereo not given) | 91% (active) |
